# DT40 TDP1 no CPT = qHTS for Inhibitors of human tyrosyl-DNA phosphodiesterase 1 (TDP1): qHTS in cells in absence of CPT | DT40 Tdp1-/- hTDP1 cells, no CPT, ATP luminescence, 48 h | Potency, µM (highest dose often 46.2 µM), for the others: at the top dose activity change, negative = growth inhibition, hits mostly inhibitors | 420,000 compounds, 15% hits; also: potency is read from the fitted curve at half-maximal effect; nearly all actives have a fitted effect of over 55% in size
#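 Stably hTDP1-transfected Tdp1-null chicken DT40 cells were treated with library compounds minus camptothecin and grown for at least 48 hr at 37 °C, after which cellular ATP was quantified by luminescence.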
# TDP1 cell CPT = qHTS for Inhibitors of human tyrosyl-DNA phosphodiesterase 1 (TDP1): qHTS in cells in presence of CPT | chicken DT40 Tdp1-/-;hTDP1 cells + 20 nM CPT, ATP luminescence, 48 h | Potency, µM (doses to about 46.2 µM), for inactives: at the top dose activity change, negative = growth inhibition, most hits filed as inhibitors | 420,000 compounds, 12% hits; also: potency is read from the fitted curve at half-maximal effect; nearly all actives have a fitted effect of over 55% in size
#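 Chicken DT40 Tdp1-/- cells stably complemented with human TDP1 were seeded at 400 cells/well in medium containing 20 nM camptothecin, exposed to pin-transferred compounds, and grown at 37 °C for at least 48 hr. Viability was read as ATP luminescence.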
# ELG1 DNA repair = qHTS screen for small molecules that inhibit ELG1-dependent DNA repair in human embryonic kidney (HEK293T) cells expressing luciferase-tagged ELG1; HEK293T ELG1-luciferase reporter, luminescence, 16 h; DNA damage induced by 5-fluorouridine; Potency, µM (highest dose often 46.1 µM), without a hit: top-dose activity change, negative = inhibition, most hits filed as inhibitors; 330,000 compounds, 2.3% hits; also: potency is read from the fitted curve at half-maximal effect; nearly all actives have a fitted effect of over 55% in size
#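 DMSO vehicle served as the neutral condition. Each well held 2,000 cells given 5-fluorouridine plus compound; after 16 hr at 37 °C/5% CO2, ONE-Glo was added and luciferase measured 30 min later.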
# HT1080-NT tox = qHTS for induction of synthetic lethality in tumor cells producing 2HG: qHTS for the HT-1080-NT fibrosarcoma cell line | HT-1080-NT fibrosarcoma viability, CellTiter-Glo ATP luminescence, 48 h | 360,000 compounds, 1.6% hits | Potency, µM (top dose mostly 46.1 µM), inactives show at the top dose activity, negative = less viability, actives largely listed as cytotoxic;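 also: NT is the 2HG producing partner of a matched IDH1 knockdown line; potency is read from the fitted curve at half-maximal effect; 0% = DMSO-treated cells and -100% = media-only wells without cells; nearly all actives have a fitted effect of over 55% in size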
#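 Viability by CellTiter-Glo luminescence after 48 h compound exposure at 37C of HT-1080-NT cells (750/well, RPMI, 5% FBS). % activity scaled between DMSO wells and medium-only wells, then curve-fitted and categorized by curve class.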
# IL1B secr inh = qHTS for Inhibitors of Inflammasome Signaling: IL-1-beta AlphaLISA Primary Screen; THP-1 LPS/ATP IL-1B secretion, AlphaLISA, 16 h; hits give low values; activity change, % at 57.5 µM; 360,000 compounds, 4.7% hits; AID 743279, 2014; in the data active = activity change below about -50%; inconclusive = mostly about -30% to -49%
#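 THP-1 cells pretreated 1 hr with compounds (up to 57.5 uM final), then stimulated with LPS (250 ng/mL final) plus ATP (1.25 mM final); secreted IL-1B measured by AlphaLISA after 16 hr, decreased signal indicating inhibition.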
# HT1080 IDH1KD tx = qHTS for induction of synthetic lethality in tumor cells producing 2HG: qHTS for the HT-1080-IDH1KD cell line. HT-1080 IDH1 knockdown viability, ATP luminescence, 48 h. Potency, µM (highest dose often 46.1 µM), for inactives: top-dose activity, negative = toxicity, hits mostly cytotoxic. 360,000 compounds, 2% hits;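 also: potency is read from the fitted curve at half-maximal effect; 0% = DMSO wells and -100% = cell-free medium wells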
#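 Luminescent ATP read-out (CellTiter-Glo, 10 min at room temperature) after 48 h compound exposure at 37 °C gave viability of IDH1-knockdown HT-1080 cells. Activity was normalised to DMSO and cell-free wells, then fitted as concentration-response curves.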
# An asterisk follows results filed as active; ? = inconclusive; . = no result given; [ ] = another dose, or the depositor's remark. Compounds with a hit are over-represented: about 19% of the library has one in this group of screens. Unless noted, calls follow the shape of the dose curve; as a rule, active = well fitted curve in the direction sought with a large enough effect; inconclusive = small, poorly fitted or top-dose-only effect, or another doubt; inactive = no such curve, though single readings can be large; an effect the other way counts as inactive or inconclusive. Unless noted, % is scaled to controls: 0 for no effect and ±100 for the full control effect.
SMILES,DT40 TDP1 no CPT,TDP1 cell CPT,ELG1 DNA repair,HT1080-NT tox,IL1B secr inh,HT1080 IDH1KD tx
CSc1ccc(CN2CCC2(C)C(=O)NCc2cccc(C(F)(F)F)c2)cc1 (stereo not given),?,?,.,?,-18.4,?
CCCCOc1ccc(Br)cc1/C(C)=N/NC1=NCCN1,4.11µM*,4.61µM*,?,8.2µM*,-113.1*,6.51µM*
Cc1nc2ccn(Cc3ccccc3)c(=O)c2cc1C(=O)N1CCN(c2ccccc2)CC1,-15.8%,-23.5%,8.2µM*,?,12.0,-3.6%
O=C(CCSc1nc(-c2ccco2)cc(C(F)(F)F)n1)NCCc1ccccc1,?,?,?,-23.3%,-3.0,-3.4%
NC(c1ccccc1)c1csc(Nc2cc(Oc3ccccc3)ncn2)n1 (stereo not given),16.4µM*,18.4µM*,.,?,-77.1*,?
COc1ccc(-c2nc(C#N)c(NCCc3ccccc3)o2)cc1,14.1µM*,14.6µM*,?,-10.5%,-3.8,20.5%
CC(=O)Nc1cc(-c2ccccc2)nn1Cc1cccc(Cl)c1,-26.4%,-17.4%,.,.,.,.
CSc1ccc(S(=O)(=O)NCC(=O)OCC(=O)N2CCCC2=O)cc1[N+](=O)[O-],?,?,15.7%,0.6%,-95.9*,-6.1%
CCN(CC(O)COc1ccc(OCC(O)CN(CC)C2CCCCC2)cc1)C1CCCCC1 (stereo not given),?,?,.,-14.8%,-65.6*,?
CC(C)OCCCN1CN(S(=O)(=O)c2cccs2)c2nc3ccccc3nc21,-23.6%,-13.6%,?,-1.0%,-28.0,-8.4%
CCN(CC)CC(=O)Nc1sc(C)cc1C(=O)c1ccccc1,?,?,-2.3%,-9.3%,-23.4,-16.8%
COc1ccccc1-c1cncnc1NCc1cccnc1,-10.7%,-11.5%,.,.,.,.
CCOc1ccc(N2Cc3ccccc3C2)cc1,?,-19.9%,?,8.3%,5.7,3.4%
CCOC(=O)C1=CCN(S(=O)(=O)c2ccc(C)cc2)C1c1ccc(C(C)C)cc1 (stereo not given),18.4µM*,18.4µM*,.,-26.0%,16.8,?
Cc1cccc(N2CCN(C(=O)c3ccccc3NC(=O)C3CC=CCC3C(=O)O)CC2)c1 (stereo not given),5.8µM*,?,10.9%,12.8%,27.7,5.7%[9.24 µM]
CCn1nnnc1NCc1ccc(OCc2ccc(F)cc2Cl)c(OC)c1,?,?,?,-7.2%,-58.3*,-13.8%
COc1ccccc1CN(Cc1cccnc1)S(=O)(=O)c1ccc(-n2cnnn2)c(OC)c1,20.6µM*,-1.7%,-1.8%,0.8%,-11.6,-0.6%
COc1ccc(CCNC(=O)CSc2n[nH]c(N)n2)cc1,0.4%,-13.0%,14.3%,0.0%,-3.2,3.0%
CN1CCN(c2nc3cc(N4CCOCC4)ccc3s2)CC1,?,6.2%,.,-0.7%,29.7,11.3%
CCOc1ccc(Sc2cc(C(=O)NCc3ccc(F)cc3)c3ccccc3n2)cc1,?,-26.9%,.,.,.,.
Cc1c(C(=O)NCC2(N3CCOCC3)CCCC2)cnn1-c1nccc(-c2ccccc2F)n1,-9.4%,4.2%[9.04 µM],.,.,.,.
COc1cc(CNc2ccc3[nH]c(=O)[nH]c3c2)ccc1OCc1ccccc1Cl,?,?,-2.3%,?,?,-25.0%
CNC1CCC(c2ccc(Cl)c(Cl)c2)c2ccccc21 (stereo not given),18.4µM*,14.6µM*,.,.,.,.
O=[N+]([O-])c1ccc(Sc2ccc(Cl)c(Cl)c2)nc1,-29.4%,?,15.1%,2.0%,-58.1*,-4.3%
CCOC(=O)C1=C(Nc2ccc(Cl)cc2)OCC1=O,-26.5%,12.3%,-3.3%,8.2%,-17.3,-0.3%
SMILES,DT40 TDP1 no CPT,TDP1 cell CPT,ELG1 DNA repair,HT1080-NT tox,IL1B secr inh,HT1080 IDH1KD tx
C#CCCCCCCCCCCCC(=O)CC(O)COC(C)=O (stereo not given),1.5%,-0.9%,.,.,.,.
COc1ccc([N+](=O)[O-])cc1NC(=O)c1cn(-c2ccc(Cl)cc2)c(=O)c2ccccc12,-20.7%,-14.4%,-14.2%,-2.1%,1.9,4.5%
CCc1nnc(SC(CC)C(=O)Nc2cc(C)ccc2C)c2cc3occc3n12 (stereo not given),14.6µM*,18.4µM*,.,.,.,.
COc1ccccc1-c1ccc2ncnc(NCc3cnc(C)cn3)c2c1,18.4µM*,?,.,.,.,.
COc1cccc(/C=C/C(=O)c2cccc([N+](=O)[O-])c2)c1,?,?,?,7.3%,-4.4,16.7%
CCCN(Cc1cccs1)C(=O)Nc1ccccc1C,?,-27.4%,.,.,.,.
COc1ccccc1CNC(=O)CCC1N=C2c3ccccc3N=C(SCC(=O)NCCc3ccc(OC)c(OC)c3)N2C1=O (stereo not given),?,18.4µM*,.,.,.,.
O=C(Cn1ccc(C(F)(F)F)n1)N/N=C/c1ccc(N2CCOCC2)cc1,2.2%,6.4%,?,-26.8%,5.4,?
COc1ccc(CCNC(=O)COC(=O)CNS(=O)(=O)c2ccc(SC)c([N+](=O)[O-])c2)cc1,12.9%,-9.7%,15.0%,5.3%,10.4,15.7%
CC1(C)CCC(=NNC(N)=S)CC1,29.1µM*,?,.,-2.3%,13.1,-2.7%
Cc1ccc(C(=O)NC2CCCc3ccccc32)cc1[N+](=O)[O-] (stereo not given),14.6µM*,?,?,?,-18.4,13µM*
Cc1ccc(CN2CCN(Cc3cnc(C)[nH]3)CC2CCO)cc1 (stereo not given),-5.7%,-11.0%,-2.1%,2.7%,-17.7,15.7%
CCCS(=O)(=O)NC(=O)C1(C)CCN(C(=O)c2cc(C)oc2C)C1 (stereo not given),1.2%,2.3%,.,6.0%,23.6,10.2%
